Experimental data taken from PubChem BioAssay AID1159580 (chemical genetic matrix, 2015).
Out of some 5,500 compounds screened, about 2,000 (36%) were called active. About 18% were inconclusive and are not listed. Rule as the data show it: active = normalized growth mostly below about 0.91 (no sharp cut-off); inconclusive = no clear call, values can overlap the other calls; inactive = mostly above about 0.92. The list shows a part of the results.

Test: chemical genetic growth profiling, strain panel (AID 1159580);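 also: tested at 20 µM; growth read once vehicle control cultures reached saturation at 30 °C; 1 = growth at the plate median or of vehicle wells; lower values mean less growth of the strain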
Details: growth OD
[1] = S. cerevisiae deletion strains, locus YAL013W, strain DEP1, stronger effect = lower value
[2] = S. cerevisiae deletion strains, locus YBR229C, strain ROT2, stronger effect = lower value
[3] = S. cerevisiae deletion strains, locus YCL061C, strain MRC1, stronger effect = lower value
[4] = S. cerevisiae deletion strains, locus YDL101C, strain DUN1, stronger effect = lower value
[5] = S. cerevisiae deletion strains, locus YDR150W, strain NUM1, stronger effect = lower value
[6] = S. cerevisiae deletion strains, locus YEL061C, strain CIN8, stronger effect = lower value
[7] = S. cerevisiae deletion strains, locus YGR078C, strain PAC10, stronger effect = lower value
[8] = S. cerevisiae deletion strains, locus YHR030C, strain SLT2, stronger effect = lower value
[9] = S. cerevisiae deletion strains, locus YHR087W, strain rtc3, stronger effect = lower value
[10] = S. cerevisiae deletion strains, locus YJL187C, strain SWE1, stronger effect = lower value
[11] = S. cerevisiae deletion strains, locus YJR043C, strain POL32, stronger effect = lower value
[12] = S. cerevisiae deletion strains, locus YJR075W, strain HOC1, stronger effect = lower value
[13] = S. cerevisiae deletion strains, locus YKL190W, strain CNB1, stronger effect = lower value
[14] = S. cerevisiae deletion strains, locus YLR039C, strain RIC1, stronger effect = lower value
[15] = S. cerevisiae deletion strains, locus YLR058C, strain SHM2 (second series), stronger effect = lower value
[16] = S. cerevisiae deletion strains, locus YLR085C, strain ARP6, stronger effect = lower value
[17] = S. cerevisiae deletion strains, locus YLR262C, strain YPT6, stronger effect = lower value
[18] = S. cerevisiae deletion strains, locus YML094W, strain GIM5, stronger effect = lower value
[19] = S. cerevisiae deletion strains, locus YMR219W, strain ESC1, stronger effect = lower value
[20] = S. cerevisiae deletion strains, locus YMR263W, strain SAP30, stronger effect = lower value
[21] = S. cerevisiae deletion strains, locus YNL153C, strain GIM3, stronger effect = lower value
[22] = S. cerevisiae deletion strains, locus YNL298W, strain CLA4 (second series), stronger effect = lower value
[23] = S. cerevisiae deletion strains, locus YNL322C, strain KRE1, stronger effect = lower value
[24] = S. cerevisiae deletion strains, locus YNR030W, strain Alg12, stronger effect = lower value
[25] = S. cerevisiae deletion strains, locus YOL006C, strain TOP1, stronger effect = lower value
[26] = S. cerevisiae deletion strains, locus YPL055C, strain LGE1, stronger effect = lower value
[27] = S. cerevisiae deletion strains, locus YPL241C, strain CIN2, stronger effect = lower value
[28] = S. cerevisiae deletion strains, locus YPR135W, strain CTF4, stronger effect = lower value
[29] = S. cerevisiae deletion strains, locus YDL134C, strain PPH21, stronger effect = lower value
[30] = S. cerevisiae deletion strains, locus YGR229C, strain SMI1, stronger effect = lower value

Measured: normalized growth

O=C1OC2COC(=O)C2C=C1NC(=O)c1ccc(Cl)cc1 (centres undefined)
inactive: [5] 0.939 | [16] 0.836 | [20] 0.921 | S. cerevisiae deletion strains, locus YMR307W, strain GAS1, stronger effect = lower value 0.786 | [23] 0.967 | [24] 0.978 | [26] 0.942 | [27] 0.975
active: [1] 0.914 | [2] 0.372 | [3] 0.125 | [4] 0.154 | [6] 0.882 | [7] 0.438 | [8] 0.38 | [9] 0.225 | [10] 0.381 | [11] 0.793 | [12] 0.0733 | [13] 0.913 | [14] 0.422 | [15] 0.506 | [17] 0.436 | [18] 0.82 | [19] 0.143 | [21] 0.329 | [22] 0.698 | [25] 0.72 | [28] 0.627

CCCc1cc(Br)c(-n2cccc2)c(Br)c1
inactive: [1] 0.998 | [2] 0.993 | [4] 1.01 | [5] 1.01 | [6] 1.02 | [7] 0.997 | [8] 1.08 | [9] 0.994 | [10] 0.992 | [11] 1.02 | [12] 0.994 | [14] 1.09 | [15] 0.998 | [16] 1.08 | [17] 1.05 | [18] 1.01 | [19] 0.994 | [20] 0.938 | [21] 1.01 | [22] 1.06 | [23] 0.997 | [24] 1.01 | [25] 1.04 | [26] 1.13 | [27] 1.02 | [28] 1.05 | S. cerevisiae strains, strain wild type, stronger effect = lower value 1.03

Clc1cc(Cl)c(Cl)c(-n2cccc2)c1Cl
inactive: [5] 0.863 | [15] 0.938 | [19] 0.952 | [20] 0.916 | [21] 0.933 | [23] 0.956
active: [1] 0.855 | [2] 0.914 | [4] 0.893 | [29] 0.826 | [6] 0.763 | [7] 0.813 | [30] 0.752 | [8] 0.178 | [9] 0.8 | [11] 0.887 | [12] 0.707 | [13] 0.622 | [14] 0.304 | [16] 0.41 | [17] 0.216 | [18] 0.691 | [22] 0.641 | [24] 0.631 | [25] 0.395 | [26] 0.785 | [27] 0.701 | [28] 0.543

Clc1cc(Cl)cc(-n2cccc2)c1
inactive: [1] 1.02 | [2] 0.995 | [3] 1.03 | [4] 1.01 | [29] 0.969 | [5] 1.04 | [6] 0.963 | [7] 1 | [30] 0.98 | [8] 0.975 | [9] 0.989 | [10] 1 | [11] 1.02 | [12] 0.981 | [13] 0.988 | [14] 1.04 | [15] 0.994 | [16] 0.949 | [17] 1.05 | [18] 0.991 | [19] 0.997 | [20] 1.01 | [21] 1.01 | [22] 0.951 | [23] 1 | [24] 0.98 | [25] 0.977 | [26] 0.981 | [27] 0.987 | [28] 0.917
